Cycloheximide cs: counter-screen hit for Shiga toxin inhibitors, cycloheximide; hit rate 12% among 300,000; max response, %; cell reporter, cycloheximide protein synthesis inhibition counterscreen; in the data active means max response mostly above about 13%, no sharp cut-off; inactive means mostly below about 14%; further: read at 38.3 µM for the half of the compounds with a filed dose; 0% is about no effect
Shiga inhibitor: inhibitors of Shiga toxin in Vero cells; AID 2315; inhibition, % at 38.7 µM; hit rate 9.2% among 290,000; Vero cells, Shiga toxin protein synthesis inhibition reporter; in the data active means inhibition mostly above about 28%, no sharp cut-off; inactive means mostly below about 43%; further: 0% is about no effect
Marburg entry inh: blocks Marburg virus binding to or entry into cells; Marburg virus pseudotyped entry inhibition, cell reporter; Potency, µM (titrated, usually from 37.8 µM), for the others: top-dose activity change, negative = inhibition, usual class: inhibitors; hit rate 1.8% among 300,000; calls by dose curve; tested in HEK293 cells; further: potency means the concentration at half of the fitted maximal effect; on the % scale 0 is the no-effect control and ±100 the full control effect
LASV entry inh: inhibitors of Lassa virus binding or cell entry; Lassa virus pseudotype entry inhibition, cell reporter; Potency, µM (series often up to 37.9 µM), inactives show at the highest dose activity change, negative = inhibition, hits mostly inhibitors; hit rate 1.2% among 300,000; calls by dose curve; tested in HEK293 cells; further: potency means the concentration at half of the fitted maximal effect; on the % scale 0 is the no-effect control and ±100 the full control effect; nearly all actives have a fitted effect of over 50% in size
Starred values were filed as active, the others as inactive; ? = inconclusive; nt = no result shown; [ ] = another dose, or the depositor's remark. Most compounds without a hit are left out; they make up all but 12% or so of the library.

SMILES	Cycloheximide cs	Shiga inhibitor	Marburg entry inh	LASV entry inh
COc1ccc(-c2cnnc(N/N=C/c3ccc(C)o3)n2)cc1	-2	-8	-17%[14.2 µM]	?
COc1ccc(O[C@H]2C=C[C@@H](c3ccccc3)O[C@H]2COC(=O)CCC(C)=NO[C@@H](C)c2cc(-c3c(C)cc(C)cc3C)no2)cc1	nt	nt	3%[14.2 µM]	nt
O=C(Nc1ccc2c(c1)CCC2)Nc1ccccc1F	47*	64*	nt	nt
COc1ncccc1-c1nnn(-c2ccc(C)cc2)n1	49*	131*	nt	nt
Cc1cc(C)nc(SCC(=O)c2ccc3c(c2)OCCO3)n1	26*	-1	-2%	16%
O=C(O)c1ccccc1CSc1ccccn1	4	-19	-15%[46.1 µM]	1%
Cc1ccc(SCC(=O)N2N=CCC2c2ccccc2)cc1 (stereo not drawn)	24*	67	?	12%[46.1 µM]
CCOc1c(Cl)cc(CNCc2ccccn2)cc1OC	14	32	-1%[46.1 µM]	4%[46.1 µM]
CC(Oc1ccc(Br)cc1)C(=O)Nc1cc(Cl)ccc1N1CCN(C)CC1 (stereo not drawn)	nt	nt	8.9µM*	?
O=C(COc1ccccc1Cl)NC(=O)NC1CCCC1	26*	26	?	-14%
O=C(/C=C/c1c(Cl)cccc1Cl)n1cccn1	9.8*	14	-9%	-26%
Cc1ccc2c(COC(=O)CNC(=O)c3ccco3)cc(=O)oc2c1C	nt	nt	1%	25%
COc1ccc(/C=N/NC(=O)c2ccoc2C)cc1COc1ccc(Cl)cc1	33*	91*	?	?
COC(=O)C1=C2C=C(C)CC(C)N2C(=O)NC1c1ccccc1 (stereo not drawn)	nt	nt	30%[14.2 µM]	nt
O=C(COc1ccccc1[N+](=O)[O-])Nc1ccc2c(c1)OCO2	31*	66*	nt	nt
CCOC(=O)c1c(NC(=O)C2c3ccccc3Oc3ccccc32)sc(C(=O)N(CC)CC)c1C	8	18	13µM*	?
CCCCCC(=O)N/N=C(\C)c1ccc(NC(=O)c2ccco2)cc1	30*	81*	-7%	3.5µM*
COc1ccc(C)cc1NC(=O)C(Sc1nnc(Nc2ccccc2F)s1)c1ccccc1 (stereo not drawn)	11*	-6	-17%	-16%
COC(=O)c1ccc(COc2ccccc2/C=N/NS(=O)(=O)c2ccccc2)cc1	17	18	13µM*	-29%
O=C(Nc1ccccc1)c1ccc2snnc2c1	25*	67*	6%[46.1 µM]	13%
Cc1ccc(Nc2cc(C)nc3ccccc23)c(C)c1	nt	nt	10µM*	-9%
CN1C(=O)/C(=C/C=C2\SCCN2C)N(C)C1=S	49*	121*	-24%[46.1 µM]	?
O=C(NN=C1C[C@@H](O)[C@H](O)[C@H]2[C@@H]3C(=O)N(C[C@@H]4CCCO4)C(=O)[C@@H]3CC[C@H]12)OCc1ccccc1	nt	nt	?	2%[14.3 µM]
O=C(/C=C/c1ccc(Cl)c([N+](=O)[O-])c1)Nc1ccc(NC(=O)c2ccco2)cc1	-1	-14	?	11%
C/C(=N\NC(=O)c1cc(Br)ccc1O)c1cccc(NC(=O)c2ccccc2F)c1	19	43*	?	-2%
SMILES	Cycloheximide cs	Shiga inhibitor	Marburg entry inh	LASV entry inh
O=C(NCc1ccccc1)Oc1cccc(Cl)c1	9.6*	72	1%	22%
S=C(Nc1cccc(Br)c1)c1ccccc1	45*	109*	9%	?
CN1C(C(=O)Nc2ccc(OC(F)(F)F)cc2)=CC(c2ccco2)=NS1(=O)=O	11	29	?	-28%[46.1 µM]
C/C(=N\NC(=O)c1cc(C(C)C)[nH]n1)c1ccco1	67*	138*	nt	nt
CC1=C(C(=O)Nc2cccnc2)C(c2ccc(Cl)cc2)n2nc(SCc3ccccc3)nc2N1 (stereo not drawn)	nt	nt	7%[46.1 µM]	25%[46.1 µM]
Cc1ccc(Nc2nc(N)nc(CSc3nnc(-c4ccncc4)o3)n2)cc1	14*	48*	3%	25%
N/C(=N\OC(=O)COc1ccc(Cl)cc1)c1ccc(Cl)cc1	1	11	8%	9%
O=C(NCCSc1c(-c2ccc(Br)cc2)[nH]c2ccccc12)c1ccc(S(=O)(=O)N2CCOCC2)cc1	nt	nt	?	-23%[46.1 µM]
c1ccc(-c2nnsc2-c2ncc[nH]2)cc1	-2	10	?	11%
COc1cccc(NC(=O)Nc2nc(-c3ccc(OC)c(OC)c3)cs2)c1	22*	67*	?	?
CSc1ccc(/C=C2\CCn3c2nc2cc(C(=O)O)ccc2c3=O)cc1	1	-10	?	10%
CCN(CC)CCCNc1oc(-c2cccc(Cl)c2)nc1C#N	-1	-8	16µM*	-2%
CC(C)C[C@H](NC(=O)CNC(=O)[C@H](C)NC(=O)[C@H](CC(C)C)NC(=O)[C@H](CCCNC(=N)N)NC(=O)[C@H](Cc1cnc[nH]1)NC(=O)[C@@H](NC(=O)[C@@H](N)C(C)C)[C@@H](C)O)C(=O)N[C@@H](CC(C)C)C(=O)N[C@@H](CO)C(=O)N[C@@H](CCCNC(=N)N)C(=O)N[C@@H](CO)C(=O)NCC(=O)NCC(=O)N[C@H](C(=O)N[C@H](C(=O)N[C@@H](CCCCN)C(=O)N[C@@H](CC(N)=O)C(=O)N[C@@H](CC(N)=O)C(=O)N[C@@H](Cc1ccccc1)C(=O)N[C@H](C(=O)N1CCC[C@H]1C(=O)N[C@H](C(=O)N[C@@H](CC(N)=O)C(=O)N[C@H](C(=O)NCC(=O)N[C@@H](CO)C(=O)N[C@@H](CCCCN)C(=O)N[C@@H](C)C(=O)N[C@@H](Cc1ccccc1)C(N)=O)C(C)C)[C@@H](C)O)C(C)C)C(C)C)C(C)C	-7	-3	nt	nt
COc1ccc(C2=[N+]([O-])C(C)(C)N(O)C2C)cc1 (stereo not drawn)	-1	10	-1%	?
CC(=O)Nc1ccc2c(c1)ncn2-c1ccc(C)cc1	42*	99*	2%	?
COc1cccc(-c2csc(N3CCN(S(=O)(=O)c4ccc(F)cc4)CC3)n2)c1	-3	38	-29%	?
Cc1nc(C)c(Oc2cccc(C(F)(F)F)c2)c(=O)[nH]1	0	15	13%[46.1 µM]	24%
N#CC(C(=O)C1=C(Cl)CCCC1)=C1SCCCS1	nt	nt	3%	nt
O=[N+]([O-])c1cccc2c(N3CCCC3)ccnc12	21*	29	?	?
COc1cc(CN=C(C)c2c(O)n(C)c(=O)n(C)c2=O)cc(OC)c1	-3	-9	?	?
N#C/C(=N\Nc1ccc(S(=O)(=O)N2CCCCCC2)cc1)C(N)=S	19	32	?	-4%
CC(=O)c1ccc(-c2c(C3C4C=CCCC4(C)C(=O)N3Cc3ccccc3)ccc3ccccc23)cc1 (stereo not drawn)	-8	0	nt	nt
COc1ccccc1OC(=O)c1ccc2nsnc2c1	9.9*	15	23%	4%
Cc1nc(COc2ccc(C(=O)Nc3ccccc3N3CCOCC3)cc2)cs1	9	26*	-13%[46.1 µM]	10%[46.1 µM]
c1ccc2c(c1)Nc1nccnc1S2	28*	128*	?	?
SMILES	Cycloheximide cs	Shiga inhibitor	Marburg entry inh	LASV entry inh
O=C(Nc1ccccc1N1CCCC1)c1ccc(Cl)cc1Cl	-2	28	?	0%[46.1 µM]
OCc1c(OCc2cccc(F)c2)ccc2ccccc12	25*	nt	nt	nt
COc1ccc(N2CCN(S(=O)(=O)c3ccc4c(c3)C(C(C)C)C(=O)N4)CC2)cc1 (stereo not drawn)	nt	nt	nt	6%[46.1 µM]
O=C(Nc1ccc(NC(=O)c2ccc(Cl)cc2Cl)cc1)c1ccc2c(c1)OCO2	-1	10	2%[46.1 µM]	13%[46.1 µM]
c1csc(-c2nn3c(C4COc5ccccc5O4)nnc3s2)c1 (stereo not drawn)	36*	45*	10%	?
O=C(Nc1cccc(O)c1)c1ccc(NC(=O)c2cccs2)cc1	74*	130*	?	-16%
C1=C(c2ccccc2)Nc2nnnn2C1c1cccs1 (stereo not drawn)	16*	69*	-1%	2%
O=C(Oc1ccc(F)cc1)c1ccc2c(=O)n3c(nc2c1)CCC3	nt	nt	-11%	-4%[46.1 µM]
CCOc1ccccc1NC(=S)N1CCN(c2nc(-c3cccc(OC)c3)cs2)CC1	13	47	nt	nt
CC(C)[C@@H](CO[Si](C)(C)C(C)(C)C)N1CC=CS1(=O)=O	nt	nt	nt	8%[46.1 µM]
C[C@H](CO)NS(=O)(=O)c1cc(Cl)ccc1F	nt	nt	nt	5%[46.1 µM]
CC(=O)NCCOc1ccc2oc3ccccc3c2c1	31*	71*	?	?
CC#CC#Cc1cccc(=O)o1	25*	61*	nt	nt
CCN(CC)CCN1C(=O)C(=O)/C(=C(\O)c2ccc(Cl)cc2)[C@@H]1c1ccncc1	nt	nt	2%	nt
Cc1ccc(Cn2ncc(Cl)c(Cl)c2=O)cc1	11	38	?	?

High-throughput results (PubChem)
